The results in this text go back to PubChem BioAssay AID1259341 (Broad Institute, 2017).

Molecules are shown by their SMILES. A number with no mark means an inactive call. Activity calls are given as the source filed them.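 Rule for the calls: active = activity change under -35% in any replicate well, with more than 20 beads read in that well; inactive = the rest.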

For the assay, the target named is Caspase recruitment domain-containing protein 9 (Homo sapiens) + E3 ubiquitin-protein ligase TRIM62 (Homo sapiens) (UniProt Q9H257+Q9BVG3). Briefly: disruptors of CARD9-TRIM62 binding, primary screen, cell lysate, HEK293FT lysates, Luminex bead ELISA (AID 1259341).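 Note: PE anti-Flag signal of Flag-CARD9 captured by myc-TRIM62 beads.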 As to conditions: PE fluorescence, stronger effect = lower value, concentration not given here.
Sequence of Caspase recruitment domain-containing protein 9 (Homo sapiens) + E3 ubiquitin-protein ligase TRIM62 (Homo sapiens) (Q9BVG3 whole entry, looked up, the tested form may be a part): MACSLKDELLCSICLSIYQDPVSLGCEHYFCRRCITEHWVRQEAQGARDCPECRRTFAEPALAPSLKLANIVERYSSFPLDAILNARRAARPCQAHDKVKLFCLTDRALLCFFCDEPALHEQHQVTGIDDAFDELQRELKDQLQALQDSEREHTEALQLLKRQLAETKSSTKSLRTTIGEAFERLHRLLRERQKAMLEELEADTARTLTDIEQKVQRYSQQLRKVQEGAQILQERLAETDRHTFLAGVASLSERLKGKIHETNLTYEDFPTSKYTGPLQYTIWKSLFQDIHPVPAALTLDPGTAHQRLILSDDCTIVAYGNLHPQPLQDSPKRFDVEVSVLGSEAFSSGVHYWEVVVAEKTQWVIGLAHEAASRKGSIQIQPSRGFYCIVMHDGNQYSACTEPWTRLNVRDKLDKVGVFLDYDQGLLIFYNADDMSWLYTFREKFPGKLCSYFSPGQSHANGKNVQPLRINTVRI
Sequence of Caspase recruitment domain-containing protein 9 (Homo sapiens) + E3 ubiquitin-protein ligase TRIM62 (Homo sapiens) (Q9H257 whole entry, looked up, the tested form may be a part): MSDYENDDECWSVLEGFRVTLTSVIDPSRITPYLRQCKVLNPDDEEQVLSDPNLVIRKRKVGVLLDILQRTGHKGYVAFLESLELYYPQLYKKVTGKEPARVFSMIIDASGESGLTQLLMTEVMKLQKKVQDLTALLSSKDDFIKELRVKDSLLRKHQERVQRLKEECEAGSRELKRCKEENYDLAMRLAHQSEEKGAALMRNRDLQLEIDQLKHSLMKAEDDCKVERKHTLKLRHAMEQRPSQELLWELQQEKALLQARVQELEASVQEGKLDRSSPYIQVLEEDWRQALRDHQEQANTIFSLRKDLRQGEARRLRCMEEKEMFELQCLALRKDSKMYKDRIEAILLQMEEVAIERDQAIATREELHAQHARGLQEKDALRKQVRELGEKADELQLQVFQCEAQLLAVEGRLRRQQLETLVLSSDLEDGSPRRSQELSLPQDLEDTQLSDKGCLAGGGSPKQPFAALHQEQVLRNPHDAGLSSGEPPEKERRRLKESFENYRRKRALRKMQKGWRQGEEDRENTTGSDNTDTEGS
In the case of `Cc1ccc(S(=O)(=O)Nc2ccc3c(c2)C(=O)N([C@H](C)CO)C[C@H](C)[C@@H](CN(C)CC2CCCCC2)OCCCC[C@H](C)O3)cc1`, the activity change, negative = inhibition is 4.51%. As for `O=C(Nc1nccs1)c1cc(-c2ccccn2)nc2c(Cl)cccc12`, the activity change, negative = inhibition is -0.831%. Regarding `Cc1ccc2c(c1)C(N1CCCC1=O)CC(c1ccco1)N2` (stereo unspecified), the activity change, negative = inhibition was 5.12%. In the case of `COCCn1c(C)cc(-c2csc(N)n2)c1C`, the activity change, negative = inhibition was 0.765%. As for `CN(Cc1ccco1)S(=O)(=O)c1nnc(NC(=O)c2ccccc2)s1`, the activity change, negative = inhibition is 13.7%. With `N#CNc1nc(O)cc(=O)[nH]1`, the activity change, negative = inhibition was -9.24%. On to `COC[C@]1(O)CCN(C(=O)CCN(C)S(C)(=O)=O)CC1(C)C`, for which the activity change, negative = inhibition was -0.387%. The same measure for `O=C(O)c1ccc2nc(-c3ccco3)c(-c3ccco3)nc2c1`: -13.9%; for `O=C(COC(=O)c1cc(-c2ccco2)nc2ccccc12)NCc1ccccc1`: -1.75%; for `Cc1cccc(Nc2nc(C(=O)Nc3cc(F)ccc3F)nc3ccccc23)c1`: 1.63%. Regarding `Cc1[nH]c2ccc(Cl)cc2c(=O)c1CN1CCCC1`, the activity change, negative = inhibition was 0.531%. For `Cc1cncc(-c2ccc(S(N)(=O)=O)cc2F)c1`, the activity change, negative = inhibition was -3.94%. `O=C(COC(=O)c1ccc(S(=O)(=O)NCc2ccco2)cc1)Nc1ccc(Cl)cn1`: the activity change, negative = inhibition was -0.897%. As to `Cc1sc2ncnc(SCc3ccco3)c2c1C`, the activity change, negative = inhibition is -1.85%. The same measure for `O=C(COC(=O)c1cc(-c2ccco2)nc2ccccc12)NCc1ccc2c(c1)OCO2`: 3.18%.

Consider `O=C(Nc1ccc2oc(-c3cccnc3)nc2c1)c1ccc2c(c1)OCCO2`, for which the activity change, negative = inhibition is 4.18%. `C[C@H](CO)N1C[C@H](C)[C@@H](CN(C)CC2CCCCC2)OCCCC[C@H](C)Oc2ccc(NS(=O)(=O)c3ccc(Cl)cc3)cc2C1=O`: the activity change, negative = inhibition is 8.08%. `Cc1cccc2nc(CSCc3ccco3)cn12`: the activity change, negative = inhibition is -4.69%. Turning to `CCOC(=O)c1[nH]c(Cc2[nH]c(C(=O)OCC)c(C)c2C)c(C)c1C`, the activity change, negative = inhibition was -0.0423%. On to `Nc1ccc2ncccc2c1N`, for which the activity change, negative = inhibition was 1.19%. Consider `CCOC(=O)c1ccc(-c2ccc(C3CC(=O)Nc4cc5c(cc43)OCCO5)o2)cc1` (stereo unspecified), for which the activity change, negative = inhibition is -0.752%.

Consider `CCOc1ccc(-n2c3nc4ccccc4nc3c3c(=O)n(Cc4ccco4)cnc32)cc1`, for which the activity change, negative = inhibition was 6.8%. For `O=C1c2cccnc2C(=O)N1Cc1ccc(S(=O)(=O)NCc2ccco2)cc1`, the activity change, negative = inhibition was 29.2%. For `O=C(NCc1ccco1)c1c2c(nc3ccccc13)CCC2`, the activity change, negative = inhibition was -3.42%. On to `Cc1nn2c(c1-c1ccccc1)NC(c1ccco1)=CC2c1ccco1` (stereo unspecified), for which the activity change, negative = inhibition was 21.4%. In the case of `COc1cccc(NC(=O)CN(C)C(=O)c2cc3c(s2)CCC3)c1`, the activity change, negative = inhibition is -19.8%. Regarding `COc1ccc(F)c(CN2C[C@H]3CC[C@@H]2CN(Cc2cscn2)C3)c1`, the activity change, negative = inhibition is -3.76%.

Regarding `Cc1ccc(C(=O)Nc2cnc(N3CCC(C(N)=O)(N4CCCCC4)CC3)c(C(=O)O)c2)cc1`, the activity change, negative = inhibition was -51.3% (active). Take `O=C(CCn1cncn1)N1CCC(n2cc(-c3ccccn3)nn2)CC1`: the activity change, negative = inhibition is 3.29%. The same measure for `O=C(NCc1ccco1)[C@@H]1CSC2c3ccccc3C(=O)N21` (stereo partly specified): -0.672%; for `C[C@H](CO)N1C[C@H](C)[C@@H](CN(C)CC2CCCCC2)OCCCC[C@H](C)Oc2ccc(NS(=O)(=O)c3cccs3)cc2C1=O`: 9.64%; for `Cc1cccc(NC(=O)Cc2coc3ccc4ccccc4c23)n1`: -0.738%. As for `Cc1ccc(Nc2nc(C(=O)Nc3ccc(Br)cc3)nc3ccccc23)cc1`, the activity change, negative = inhibition is 4.69%. Consider `O=C(O)Cc1c[nH]c2cccc(O)c12`, for which the activity change, negative = inhibition is 0.751%. Consider `CCc1oc2ccccc2c1C(=O)CCN1CCCCC1`, for which the activity change, negative = inhibition is 2.4%.

Regarding `O=S(=O)(c1ccc2nc(-c3ccco3)c(-c3ccco3)nc2c1)N1CCOCC1`, the activity change, negative = inhibition is -5.03%.
